Laboratory results taken from PubChem BioAssay AID1159580 (chemical genetic matrix, 2015).
Several values for one entry are separate records, joined by “and”; a condition that tells them apart may be missing. Identical values can stand only once. In all, about 5,500 compounds went through this assay and about 2,000 (36%) were called active. Not shown: some 18% with an inconclusive outcome. No stated cut-off is given here; in the data, active means normalized growth mostly below about 0.91 (no sharp cut-off); inconclusive means no clear call, values can overlap the other calls; inactive means mostly above about 0.92. The list shows a part of the results.

Assay: chemical genetic growth profiling, strain panel (AID 1159580);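 further: tested at 20 µM; growth read once vehicle control cultures reached saturation at 30 °C; 1 = growth at the plate median or of vehicle wells; lower values mean less growth of the strain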
Details: S. cerevisiae deletion strains, growth OD

Measured: normalized growth

OC[C@@H]1CCCN2CCCC[C@H]12
inactive: locus YAL013W, strain DEP1, hits give low values 0.983 | locus YAL021C, strain ccr4, hits give low values 1.05 | locus YAL026C, strain drs2, hits give low values 1.04 | locus YAL030W, strain snc1, hits give low values 1.03 | locus YBL061C, strain skt5, hits give low values 1.03 | locus YBR009C, strain hhf1, hits give low values 1.01 | locus YBR021W, strain FUR4, hits give low values 0.998 | locus YBR023C, strain chs3, hits give low values 1.05 | locus YBR171W, strain sec66, hits give low values 1.05 | locus YBR229C, strain ROT2, hits give low values 0.998 | locus YBR231C, strain swc5, hits give low values 1.03 | locus YBR279W, strain paf1, hits give low values 1.03 | locus YCL011C, strain gbp2, hits give low values 1.03 | locus YCL016C, strain dcc1, hits give low values 1.03 | locus YCL029C, strain bik1, hits give low values 1.02 | locus YCL061C, strain MRC1, hits give low values 1.02 | locus YCL069W, strain vba3, hits give low values 1.04 | locus YCR088W, strain abp1, hits give low values 1.04 | locus YDL005C, strain med2, hits give low values 1.03 | locus YDL035C, strain GPR1, hits give low values 1.01 | locus YDL040C, strain nat1, hits give low values 1.02 | locus YDL074C, strain BRE1, hits give low values 1.01 | locus YDL101C, strain DUN1, hits give low values 1.01 | locus YDL134C, strain PPH21, hits give low values 0.989 | locus YDL185W, strain tfp1, hits give low values 1.02 | locus YDL192W, strain arf1, hits give low values 1.01 | locus YDR001C, strain nth1, hits give low values 1.02 | locus YDR069C, strain doa4, hits give low values 1.01 | locus YDR101C, strain arx1, hits give low values 1.02 | locus YDR137W, strain rgp1, hits give low values 1.05 | locus YDR159W, strain sac3, hits give low values 0.961 | locus YDR162C, strain NBP2, hits give low values 1.01 | locus YDR195W, strain ref2 1.02 | locus YDR297W, strain sur2, hits give low values 1.01 | locus YDR318W, strain mcm21, hits give low values 1.01 | locus YDR334W, strain swr1, hits give low values 1.02 | locus YDR335W, strain msn5, hits give low values 1.04 | locus YDR388W, hits give low values 1.01 | locus YDR392W, strain spt3, hits give low values 0.945 | locus YDR502C, strain sam2, hits give low values 1.01 | locus YEL003W, strain gim4, hits give low values 1.04 | locus YEL037C, strain rad23, hits give low values 1.03 | locus YEL061C, strain CIN8 (second series), hits give low values 1.02 | locus YEL061C, strain CIN8, hits give low values 1 | locus YER015W, strain faa2, hits give low values 1.03 | locus YER016W, strain bim1, hits give low values 1.02 | locus YER110C, hits give low values 1.02 | locus YER111C, strain swi4, hits give low values 1.03 | locus YER155C, strain BEM2 (second series), hits give low values 1 | locus YER155C, strain BEM2, hits give low values 0.996 | locus YER167W, strain BCK2, hits give low values 1 | locus YFR010W, strain ubp6, hits give low values 1.01 | locus YGL078C, strain dbp3, hits give low values 1 | locus YGL086W, strain mad1, hits give low values 1.01 | locus YGL167C, strain pmr1, hits give low values 1.02 | locus YGL173C, strain kem1, hits give low values 1.02 | locus YGL227W, strain vid30, hits give low values 1.03 | locus YGL240W, strain doc1, hits give low values 1.01 | locus YGL248W, strain PDE1, hits give low values 0.993 | locus YGL253W, strain hxk2, hits give low values 1.05 | locus YGR078C, strain PAC10, hits give low values 1 | locus YGR135W, strain pre9, hits give low values 0.993 | locus YGR252W, strain gcn5, hits give low values 0.957 | locus YHR013C, strain ard1, hits give low values 1.03 | locus YHR027C, strain rpn1, hits give low values 1.01 | locus YHR030C, strain SLT2, hits give low values 0.998 and 1.01 | locus YHR079C, strain IRE1 (second series), hits give low values 1.01 | locus YHR079C, strain IRE1, hits give low values 1.02 | locus YHR094C, strain hxt1, hits give low values 1.01 | locus YHR129C, strain ARP1, hits give low values 1.01 | locus YHR142W, strain chs7, hits give low values 1.04 | locus YHR200W, strain rpn10, hits give low values 1.02 | locus YIL066C, strain RNR3, hits give low values 1.01 | locus YIL073C, strain SPO22, hits give low values 1.05 | locus YIL125W, strain kgd1, hits give low values 1.01 | locus YIR030C, strain dcg1, hits give low values 1.01 | locus YJL092W, strain hpr5, hits give low values 1.03 | locus YJL095W, strain BCK1 (second series), hits give low values 1.02 | locus YJL095W, strain BCK1, hits give low values 1.03 and 1 | locus YJL115W, strain asf1, hits give low values 1.03 | locus YJL129C, strain trk1, hits give low values 1.06 | locus YJL134W, strain LCB3, hits give low values 0.978 | locus YJL154C, strain vps35, hits give low values 1.02 | locus YJL164C, strain tpk1, hits give low values 1.02 | locus YJL166W, strain qcr8, hits give low values 1.02 | locus YJL168C, strain set2, hits give low values 1 | locus YJL187C, strain SWE1 (second series), hits give low values 1.02 | locus YJL187C, strain SWE1, hits give low values 1.04 | locus YJR043C, strain POL32, hits give low values 0.992
